Compound activity as filed in PubChem BioAssay.
This is a sample that favours compounds with a hit; in the whole collection about 14% have one here.
NS1 function inh – influenza NS1 inhibition | Potency, µM (highest dose often 46.1 µM) | 270,000 tested, 0.4% active; calls by dose curve; further: actives are rising curves; nearly all actives have a fitted effect of over 50% in size
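Read-out: OD600 growth recovery of NS1-expressing budding yeast. Cells grown overnight at 30C in -URA glucose medium, washed, resuspended and diluted 1:100 in 2% galactose assay medium, pH 6.0. Same strain lacking NS1 served as positive control.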
LmPK inhibitor – blocks Leishmania mexicana pyruvate kinase activity. 290,000 tested, 0.37% active. Q27686. Potency, µM (titrated, usually from 57.5 µM), most hits filed as inhibitors. purified LmPK, Kinase-Glo ATP luminescence, 1 h
Target sequence (Q27686 whole entry, looked up): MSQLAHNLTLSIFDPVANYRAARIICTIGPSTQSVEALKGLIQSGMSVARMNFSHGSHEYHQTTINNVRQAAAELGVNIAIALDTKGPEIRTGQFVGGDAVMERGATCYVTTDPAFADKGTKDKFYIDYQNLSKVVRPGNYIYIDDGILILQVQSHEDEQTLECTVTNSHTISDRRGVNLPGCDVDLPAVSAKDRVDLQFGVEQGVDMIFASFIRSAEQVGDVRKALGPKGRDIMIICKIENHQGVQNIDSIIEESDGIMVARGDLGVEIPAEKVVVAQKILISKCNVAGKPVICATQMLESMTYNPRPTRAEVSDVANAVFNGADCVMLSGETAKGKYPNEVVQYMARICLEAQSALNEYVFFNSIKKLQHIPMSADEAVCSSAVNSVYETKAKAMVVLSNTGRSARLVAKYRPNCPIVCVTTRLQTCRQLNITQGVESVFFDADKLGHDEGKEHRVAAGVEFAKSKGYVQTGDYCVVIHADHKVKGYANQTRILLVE
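qHTS format; LmPK 0.1 nM; substrates PEP 0.5 mM and ADP 0.1 mM. One-hour room-temperature incubation, then coupled luciferase luminescence; 0.5 nM enzyme wells mark activation.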
Shiga toxin inh – Shiga toxin inhibition; inhibition, % at 38.7 µM; 290,000 tested, 9.2% active; Vero cells, Shiga toxin protein synthesis inhibition reporter; AID 2315; in the data active means inhibition mostly above about 28%, no sharp cut-off; inactive means mostly below about 43%
FBPA Giardia inh – Giardia lamblia aldolase inhibition; purified Giardia FBPA; A8B2U2; Potency, µM (series often up to 59.6 µM), hits mostly inhibitors; 290,000 tested, 0.71% active; further: nearly all actives have a fitted effect of over 55% in size
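Giardia FBPA (40 nM reagent) was preincubated 10 min at RT with compound (up to 57.5 uM final), then substrate plus GAPDH/TPI/NAD/arsenate coupling system with diaphorase/resazurin was added; resorufin fluorescence (525/598 nm) was read after 20 min.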
CHX counter – counter-screen for Shiga toxin inhibitors: cycloheximide protein synthesis inhibition. 300,000 tested, 12% active. cell reporter, cycloheximide protein synthesis inhibition counterscreen. max response, %. AID 2314; in the data active means max response mostly above about 13%, no sharp cut-off; inactive means mostly below about 14%; further: read at 38.3 µM for the half of the compounds with a filed dose
A number is an active result; n = inactive; u = inconclusive; x = no result shown; + = active, no number; [ ] = remark or other dose. Unless noted, the call rests on the fitted dose curve; in most records, active means well fitted curve in the direction sought with a large enough effect; inconclusive means small, poorly fitted or top-dose-only effect, or another doubt; inactive means no such curve, though single readings can be large; an effect the other way counts as inactive or inconclusive.

SMILES	NS1 function inh	LmPK inhibitor	Shiga toxin inh	FBPA Giardia inh	CHX counter
CC(C)c1ccc(NC(=S)NN2CCOCC2)cc1	n	n	48	n	23
CC(C)(C)C1=CC(=O)C(=O)C(C(C)(C)C)=C1	n	14µM	n	7.1µM	n
OC[C@H]1O[C@@H](n2cnc3c(Nc4ccccc4)ncnc32)[C@H](O)[C@H]1O	n	x	x	n	x
Oc1ccc(-c2nccc(-c3cccs3)n2)cc1	n	n	133	n	58
CC(C)c1ccc2c(c1)C1(NN=C(c3ccccc3)S1)C(=O)N2 (stereo unspecified)	n	n	68	u	33
O=C1C2C3C=CC(C3)C2C(=O)N1c1ccc(N2CCN(c3ccccn3)CC2)c([N+](=O)[O-])c1 (stereo unspecified)	x	n	n	n	n
O=C(CSc1ccc(F)cc1)NC12CC3CC(CC(C3)C1)C2	n	n	n	n	37
COc1ccccc1OC(C)C(=O)Nc1ccc2c(c1)OCCO2 (stereo unspecified)	n	n	n	n	19.1
NC(=O)NC(CC(=O)Nc1cccnc1)c1cccc(Br)c1 (stereo unspecified)	n	n	n	x	n
CCc1cccc(N=c2c([N+](=O)[O-])nn(-c3ccc4c(c3)OCCO4)n2O)c1	x	n	71	n	n
Cc1ccc(Nc2nnc(SCC3CCCCO3)s2)cc1 (stereo unspecified)	n	n	54	n	41
COc1cccc(C(=O)NCC(=O)N2CCC3(CC2)NCCc2[nH]cnc23)c1OC	n	n	n	x	n
CCN(Cc1ccccc1)C(=O)c1oc2ccc(C)cc2c1C	n	n	n	n	n
CC(=O)N1CCC2(CC1)CCN(C(=O)Nc1cccc(F)c1)CC2	x	x	x	n	x
O=c1oc(-c2cccc([N+](=O)[O-])c2)nc2ccccc12	n	n	x	n	n
C=CCOc1cccc(C2C(C(=O)c3ccco3)=C(O)C(=O)N2Cc2ccncc2)c1 (stereo unspecified)	n	n	40	n	29
Cc1c(C(=O)Nc2ccccc2)sc2nc(-c3ccccc3)cn12	n	n	61.0	n	38.7
COC(=O)Cn1cc(/C=N/NC(=O)COc2cccc3cccnc23)c2ccccc21	n	n	n	n	n
CC1SC(c2ccc(F)cc2)N(CCc2ccccc2)C1=O (stereo unspecified)	n	n	42	n	24
CS(=O)(=O)c1ccc(Cl)c(NC(=O)CCc2ccccc2)c1	x	n	n	n	n
CCc1ccc(OCC(=O)N/N=C(\C)c2ccc(OC(F)F)cc2)cc1	n	n	n	n	n
O=C(Nc1cccnc1)c1ccc(F)cc1	n	n	n	n	n
Cc1ccc(NC(=O)Cn2ccc(=O)[nH]c2=O)cc1	n	n	n	n	30
NNC(=O)c1ccc(COc2cccc3cccnc23)cc1	x	n	n	n	32.1
Cc1nn(C)cc1/C=N/NC(=O)c1ccco1	n	n	82	n	38
SMILES	NS1 function inh	LmPK inhibitor	Shiga toxin inh	FBPA Giardia inh	CHX counter
COc1ccc(C(=O)N2c3ccccc3C(=O)OC2c2ccc3c(c2)OCO3)cc1 (stereo unspecified)	n	n	n	n	20
COC(=O)C(c1ccc(OC)c(OC)c1)C1c2ccccc2C=C(C)N1C(=O)OC (stereo unspecified)	x	x	x	n	x
O=C(Nc1cccc(Cl)c1)OCCOc1ccccc1	n	n	75	n	56
Cc1ccc(C(=O)CSc2nnc3c4ccccc4nc(C(C)(C)C)n23)cc1	n	n	n	n	n
NNc1ccc(Cc2ccc(Cl)cc2Cl)nn1	x	n	n	n	n
O=C(CSc1ccc(-c2ccccn2)nn1)Nc1cccc(F)c1	n	n	32	x	42
O=C(CC1CCCC1)Nc1cccc(Br)c1	n	n	56.4	x	16.9
COc1cccc(C(=O)N2CCCC(Nc3ccc(C)c(C)c3)C2)c1 (stereo unspecified)	n	n	n	x	n
Cc1ccc(CCC(=O)Nc2ccc(Br)cc2)o1	n	n	n	n	18
Oc1cnn(-c2ccccc2)c1	n	n	n	n	16
C#CCCCO/N=C1/C[C@@H](O)[C@@H](O)[C@@H]2[C@@H]3C(=O)N(CC)C(=O)[C@H]3CC[C@H]12	x	x	x	n[12.9 µM]	x
S=C(NCCCN1CCOCC1)N1CCN(c2nc(-c3ccccc3)cs2)CC1	n	n	n	n	n
CCOc1ccc(CN(C)C(=O)CNC(=O)c2cc(OC)c(OC)c(OC)c2)cc1	n	n	n	n	n
COc1cc(C(=S)N2CCOCC2)ccc1OC(=O)/C=C/c1ccco1	x	n[11.5 µM]	n	n	20
COc1ccccc1OC(=O)c1ccc(SC)cc1OC	n	n	n	n	14
C#CCSc1nnc(CNS(=O)(=O)c2ccc(Br)cc2)n1C	n	n	n	x	n
C=C(C(=O)OC)C(NC(=O)OC)c1ccccc1 (stereo unspecified)	x	x	x	n	x
Nc1nc(N)nc(-c2cc(Cl)ccc2Cl)n1	x	x	n	n	n
COc1ccc(-c2nc3ccccc3n2Cc2ccc(C)cc2)cc1	n	n	44.0	n	41.7
CC1CCN(C(=O)COC(=O)c2ccc(Br)o2)CC1	n	n	94	n	67
CSCCC(=O)N1CCC(n2nccc2NC(=O)CCc2ccccc2)CC1	n	n	n	x	n
CC(C)(C)c1ccc(-c2nc(C#N)c(NCc3cccnc3)o2)cc1	n	n	n	n	32
O=C(N/N=C/c1cccnc1)c1cc(Br)ccc1O	n	n	53	n	26
Cc1cccc2c1cnn2C(=O)Nc1ccccc1Br	n	n	n	n	n
C/C(=N\Nc1ccc([N+](=O)[O-])cc1)c1ccc(C#N)cc1	n	n	n	n	n
SMILES	NS1 function inh	LmPK inhibitor	Shiga toxin inh	FBPA Giardia inh	CHX counter
Nc1ccc2nc(CCc3ccccc3)[nH]c2c1	n	n	22.5	u	71.4
N/C(=N\OC(=O)c1ccncc1)c1cccc([N+](=O)[O-])c1	n	n	x	n	27
CCOC(=O)c1sc(NC(=O)C2CC(=O)N(c3ccc(OCC)cc3)C2)nc1C (stereo unspecified)	n	n	n	x	n
O=C(Nc1sc2c(c1C(=O)O)CCC2)C(=O)N1CCOCC1	n	n	n	x	n
CCOC(=O)c1ccc(NC(=S)N2CCCC(C)C2)cc1 (stereo unspecified)	n	n	62	n	13
Cc1cc(NC(=O)c2cc(-c3cccc(Cl)c3)on2)no1	n	n	n	n	n
CN(C)c1ccc(/C=C/C(=O)c2cccc(Br)c2)cc1	n	n	127	n	64
c1ccc(-c2nccc(-c3ccc4c(c3)OCO4)n2)cc1	n	n	70	n	55
Cc1ccc(-c2nnn(CC(=O)N3CCCCC3)n2)o1	x	n	71	n	18
CC(C)(C)OC(=O)[C@H]1[C@H](c2ccc([N+](=O)[O-])cc2)C2(C(=O)c3ccccc3C2=O)C2c3ccccc3C=NN21 (stereo partly specified)	n	n	n	n	12
[O-][N+]1(CC[N+]2([O-])CCCCC2)CCCCC1	n	x	x	x	x
Cc1c(C)c2ccc(OCC(=O)N(C)C3CCS(=O)(=O)C3)c(C)c2oc1=O (stereo unspecified)	n	n	n	x	n
CCNc1ncc2nc(-c3ccccc3)c(=O)n(Cc3cccc(OC)c3)c2n1	x	x	x	n	x
COC(=O)c1ccc(NC(=O)N2CCCC(C(=O)c3ccccc3OC)C2)cc1 (stereo unspecified)	n	n	n	n	n
